Reference: PubChem BioAssay AID2284087 (EPA ToxCast)
Activity calls are given as the source filed them. The calls were made as follows: active = hit-call score of the fitted dose curve at least 0.9, where 1 is the maximum; inactive = score below 0.9.

Each compound was assayed against human Flt-1 (VEGFR1) (FLT1) Receptor Tyrosine Kinase, FLT1 (gene 2321) (UniProt P17948) (assay: ERF_FR_ENZ_hFLT1: Eurofins (ERF) Enzymatic Radiometric [Km ATP] KinaseProfiler LeadHunter Assay for human Flt-1 (VEGFR1) (FLT1) Receptor Tyrosine Kinase).
Chain of human Flt-1 (VEGFR1) (FLT1) Receptor Tyrosine Kinase, FLT1 (gene 2321) (P17948 whole entry, looked up): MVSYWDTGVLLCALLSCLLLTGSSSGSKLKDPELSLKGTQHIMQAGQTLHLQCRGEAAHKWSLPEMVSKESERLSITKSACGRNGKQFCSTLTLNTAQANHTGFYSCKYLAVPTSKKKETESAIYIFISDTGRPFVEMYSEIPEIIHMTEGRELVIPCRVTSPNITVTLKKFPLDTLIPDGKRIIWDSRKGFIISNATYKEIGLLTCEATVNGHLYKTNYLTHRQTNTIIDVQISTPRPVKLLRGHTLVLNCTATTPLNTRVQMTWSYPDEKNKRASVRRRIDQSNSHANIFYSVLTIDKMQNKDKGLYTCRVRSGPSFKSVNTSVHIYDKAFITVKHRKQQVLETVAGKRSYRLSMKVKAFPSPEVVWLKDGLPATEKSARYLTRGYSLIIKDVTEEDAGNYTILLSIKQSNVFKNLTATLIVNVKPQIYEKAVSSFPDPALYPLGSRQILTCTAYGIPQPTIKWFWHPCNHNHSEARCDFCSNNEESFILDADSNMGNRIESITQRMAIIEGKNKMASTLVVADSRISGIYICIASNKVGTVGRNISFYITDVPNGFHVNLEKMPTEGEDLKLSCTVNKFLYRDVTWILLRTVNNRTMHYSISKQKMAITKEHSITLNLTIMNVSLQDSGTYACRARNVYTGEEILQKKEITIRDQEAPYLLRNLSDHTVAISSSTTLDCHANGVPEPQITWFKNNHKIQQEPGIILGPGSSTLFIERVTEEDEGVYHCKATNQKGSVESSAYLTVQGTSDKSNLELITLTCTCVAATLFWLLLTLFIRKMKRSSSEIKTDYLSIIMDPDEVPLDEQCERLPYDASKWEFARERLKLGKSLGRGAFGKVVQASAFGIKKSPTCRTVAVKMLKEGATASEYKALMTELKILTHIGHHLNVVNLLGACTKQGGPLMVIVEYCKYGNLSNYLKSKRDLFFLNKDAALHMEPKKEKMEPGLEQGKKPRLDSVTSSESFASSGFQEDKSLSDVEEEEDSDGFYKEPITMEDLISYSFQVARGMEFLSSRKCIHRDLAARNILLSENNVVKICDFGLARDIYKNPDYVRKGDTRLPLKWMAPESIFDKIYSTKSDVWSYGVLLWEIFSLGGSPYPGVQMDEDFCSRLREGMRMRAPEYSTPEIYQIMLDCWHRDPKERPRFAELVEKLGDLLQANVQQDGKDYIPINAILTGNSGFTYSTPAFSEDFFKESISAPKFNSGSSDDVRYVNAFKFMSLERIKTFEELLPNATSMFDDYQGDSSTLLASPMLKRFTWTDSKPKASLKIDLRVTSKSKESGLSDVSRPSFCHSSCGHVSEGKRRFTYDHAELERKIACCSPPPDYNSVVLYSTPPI
Procedure: ERF_FR_ENZ_hFLT1 is a biochemical, single-readout assay that uses extracted gene-proteins in a cell-free assay. Measurements were taken 0.25 hour after chemical dosing in a 96-well plate. See Flt-1 (VEGFR1) Human RTK Kinase Enzymatic LANCE Assay [Km ATP], Cerep.ERF_FR_ENZ_hFLT1 is an assay component calculated from the ERF_FR_ENZ_hFLT1 assay. It is designed to measure enzyme activity using a type of enzyme reporter as detected by fluorescence intensity with LANCE technology.Data from the assay component ERF_FR_ENZ_hFLT1 was analyzed at the assay endpoint, ERF_FR_ENZ_hFLT1, in the positive analysis fitting direction relative to DMSO as the negative control and baseline of activity. Using a type of enzyme reporter, loss-of-signal activity can be used to understand changes in enzymatic activity as they relate to gene FLT1. To generalize the intended target to other relatable targets, this assay endpoint is annotated to the kinase intended target family, where the subfamily is receptor tyrosine kinase.
Flt1 (h) is incubated with 8 mM MOPS pH 7.0, 0.2 mM EDTA, 250 uM […], 10 mM MgAcetate and [g- 33P]-ATP (specific activity and concentration as required). The reaction is initiated by the addition of the Mg/ATP mix. After incubation for 40 minutes at room temperature, the reaction is stopped by the addition of phosphoric acid to a concentration of 0.5%. […]
With O=C(/C=C/c1ccc(O)cc1)CC(=O)/C=C/c1ccc(O)cc1 the outcome was “inactive”.
